The text below walks through data of PubChem BioAssay (NCI).

Compounds without any hit were thinned out: in the full panel of roughly 79,000, 15% have a hit. A number with no mark means an inactive call. The source made the active and inactive calls. Cut-off read from the data, not from the text of the source: active = growth inhibition above about 70%; inactive = the rest.

Assay [1] can be described thus: NCI Yeast Anticancer Drug Screen. Data for the rad50 strain (AID 155).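 Note: 0% = growth of vehicle-only cultures of the same strain.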 Conditions: S. cerevisiae rad50 strain growth inhibition; at 50.0 µM; active compounds read high. A digest of the protocol:
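Inhibition values express reduced yeast growth in compound-treated cultures relative to vehicle-treated controls.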

Assay [2] is described as follows: NCI Yeast Anticancer Drug Screen. Data for the mec2-1 strain (AID 157). Conditions: S. cerevisiae mec2-1 strain, at 50.0 µM, active compounds read high. A digest of the protocol: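 Compounds were applied to mec2-1 yeast cells. Their growth was then compared with that of vehicle-treated cultures to give growth inhibition.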
Assay [3] is described as follows: NCI Yeast Anticancer Drug Screen. Data for the sgs1 mgt1 strain (AID 161).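 Note: 0% = growth of cultures given vehicle only.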 To be noted: S. cerevisiae sgs1 mgt1 strain, at 50.0 µM, active compounds read high. In short, it runs like this:
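Compounds are added to genetically altered yeast, and growth is compared with cultures given vehicle alone to give percent inhibition.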

Assay [4] can be described thus: NCI Yeast Anticancer Drug Screen. Data for the cln2 rad14 strain (AID 165).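 Note: 0% = growth equal to vehicle treated cultures.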 Conditions: S. cerevisiae cln2 rad14 strain, at 50.0 µM, active compounds read high. A digest of the protocol: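 Strain: cln2 rad14 yeast, altered in cell cycle control and DNA damage repair. Read-out: growth inhibition vs vehicle.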
Assay [5] in a line: NCI Yeast Anticancer Drug Screen. Data for the bub3 strain (AID 167). Conditions: S. cerevisiae bub3 mutant strain, at 50.0 µM, active compounds read high. A digest of the protocol: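 Steps: expose the mutant yeast strain to compound; grow alongside vehicle-treated cultures; measure growth; express inhibition against the vehicle cultures.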
The nature of assay [6]: NCI Yeast Anticancer Drug Screen. Data for the mlh1 rad18 strain (AID 175). Conditions: S. cerevisiae mlh1 rad18 strain growth inhibition; at 50.0 µM; active compounds read high. In short, it runs like this: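 A repair-deficient yeast strain is exposed to test compound, and growth is scored relative to vehicle-treated controls.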

On to `O=P(CCCCCCCCCCP(=O)(c1ccccc1)c1ccccc1)(c1ccccc1)c1ccccc1`, for which the growth inhibition was -11% in assay [1]; 2.6% in assay [2]; 23.5% in assay [3]; 9.55% in assay [4]; 2.3% in assay [5]; 29.5% in assay [6].
With `NC1CC(=O)c2c(Cl)sc(Cl)c21` (centres undefined), the growth inhibition in assay [1] was 51.4%; in assay [2] it was 35.7%; in assay [3], 60.5%; in assay [4], 41.6%; in assay [5] it was 27.6%; in assay [6], 1.15%.
As for `CC(C)(C)OC(=O)N(CCNS(=O)(=O)c1cccc2cnccc12)CCC(=O)ON1C(=O)CCC1=O`, the growth inhibition in assay [1] is 4.7%; in assay [2], -0.2%; in assay [3] it was 17.8%; in assay [4], 14.7%; in assay [5], 23.3%; in assay [6], 6.35%.
With `Cc1nc2ccccc2nc1C1=C(O)c2ccccc2CC1=O`, the growth inhibition in assay [1] was 0.85%; in assay [2], 8.6%; in assay [3] it was 10.1%; in assay [4], -71.2%; in assay [5], -10.2%; in assay [6], 1.35%.
As for `S=C(NC1CCCCC1)N1CCC(CCCC2CCN(C(=S)NC3CCCCC3)CC2)CC1`, the growth inhibition in assay [1] was -42.8%; in assay [2], -31.2%; in assay [3] it was -44.5%; in assay [4] it was -1.05%; in assay [5] it was -41.8%; in assay [6], -46.2%.
For `CC(=O)CCC(CCCC(CCC(C)=O)[N+](=O)[O-])[N+](=O)[O-]` (centres undefined), the growth inhibition was -7.3% in assay [1]; 15.3% in assay [2]; 0.9% in assay [3]; -9.4% in assay [4]; 13.9% in assay [5]; 4.15% in assay [6].
Take `OCC(CCl)(CCl)CCl`: the growth inhibition in assay [1] is 31%; in assay [2], 18.1%; in assay [3], 10.8%; in assay [4], 7.45%; in assay [5], 18.2%; in assay [6] it was 41%.
As to `COc1ccccc1NCS(=O)(=O)O`, the growth inhibition in assay [1] was -7.2%; in assay [2], -2.5%; in assay [3] it was -5.95%; in assay [4] it was -60.2%; in assay [5], 11.2%; in assay [6], -8.1%.
`Cc1c(Cc2c(C)n(C)n(-c3ccccc3)c2=O)c(=O)n(-c2ccccc2)n1C`: the growth inhibition is 9.55% in assay [1]; -1.7% in assay [2]; -0.25% in assay [3]; 13.4% in assay [4]; 9.9% in assay [5]; 9.5% in assay [6].
As for `COc1c(C)cc(Cc2ccc3c(c2)OCO3)cc1C`, the growth inhibition in assay [1] was -7.8%; in assay [2], -12.9%; in assay [3] it was 4.2%; in assay [4], -22%; in assay [5], -10.6%; in assay [6], -5.3%.
Turning to `COC(=O)C(C(=O)OC)C(c1cccc([N+](=O)[O-])c1)C(N)c1ccccc1` (centres undefined), the growth inhibition is 15.3% in assay [1]; -8.95% in assay [2]; -0.5% in assay [3]; 28.2% in assay [4]; 32.1% in assay [5]; 56.4% in assay [6].
With `CC1CC(c2ccccc2)(c2ccccc2)CN1C` (centres undefined), the growth inhibition was -16.1% in assay [1]; 9.4% in assay [2]; 6.55% in assay [3]; -45.3% in assay [4]; 15.2% in assay [5]; 8.5% in assay [6].
For the compound `CC(C)CCOC(=O)COc1ccc(Cl)cc1Cl`, the growth inhibition was 6.95% in assay [1]; -13.7% in assay [2]; 3.55% in assay [3]; 19.2% in assay [4]; 18.8% in assay [5]; -17% in assay [6].
Turning to `CCOC(=O)C1(C(=O)OCC)CC1c1ccccc1` (centres undefined), the growth inhibition in assay [1] is 4.6%; in assay [2], -32.5%; in assay [3] it was 5.5%; in assay [4], -0.6%; in assay [5], -11.7%; in assay [6] it was -3.2%.
As to `CCOC(=O)/C=C(/C)N(CC)CC`, the growth inhibition in assay [1] is 23.9%; in assay [2], -4%; in assay [3], 12.2%; in assay [4] it was 11.3%; in assay [5] it was -5.05%; in assay [6], 19.9%.
Regarding `O=C(Nc1ccccc1Cl)OCCOc1ccccc1`, the growth inhibition was -3.7% in assay [1]; 10.1% in assay [2]; 11.3% in assay [3]; -19.1% in assay [4]; 17.2% in assay [5]; 14.7% in assay [6].
With `COc1ccc2nccc(/C=C/CC3CCN(C(C)=O)CC3)c2c1`, the growth inhibition in assay [1] is 31.8%; in assay [2], 29.4%; in assay [3] it was 88.2% (active); in assay [4], 45.6%; in assay [5], 31.6%; in assay [6], 74.8% (active).
Regarding `O=C(CN1C(=O)c2ccccc2C1=O)NC(Cc1ccccc1)C(=O)O` (centres undefined), the growth inhibition is 7.85% in assay [1]; -6.9% in assay [2]; -16.9% in assay [3]; -12.5% in assay [4]; 10.1% in assay [5]; -9.65% in assay [6].
Take `O=C(NCC1CC1)Nc1cccc2ccccc12`: the growth inhibition in assay [1] is -19.1%; in assay [2] it was -3.4%; in assay [3] it was -2%; in assay [4], -54.7%; in assay [5], -14%; in assay [6], -5.1%.
As for `Cc1nc2nnc(N)n2nc1C`, the growth inhibition in assay [1] is 10.1%; in assay [2], -6.15%; in assay [3], 3.75%; in assay [4], -22%; in assay [5], 8.45%; in assay [6], 4.05%.
As to `COCCOCCOCCC(=O)NC1CC2CCC1(C)C2(C)C` (centres undefined), the growth inhibition in assay [1] was -10.5%; in assay [2] it was -1.85%; in assay [3], 8.2%; in assay [4], -16.7%; in assay [5] it was 23.7%; in assay [6], 15.4%.
In the case of `CCOc1ccc(Nc2nc(N)nc(N)c2N)cc1`, the growth inhibition is 2.85% in assay [1]; 10.8% in assay [2]; -8.95% in assay [3]; -13.7% in assay [4]; -20.4% in assay [5]; 3.8% in assay [6].
On to `COc1ccc2c(c1)CCCN2c1ccc(N=C(N)N)cc1`, for which the growth inhibition in assay [1] was 2.95%; in assay [2], -6.35%; in assay [3], -1.75%; in assay [4], -17.8%; in assay [5], 27.9%; in assay [6], 16.5%.
Turning to `COc1ccc(C(=O)O)cc1`, the growth inhibition in assay [1] is 12.3%; in assay [2] it was -19.8%; in assay [3], -32.7%; in assay [4] it was -41%; in assay [5], -2.9%; in assay [6], -4.25%.
With `O=C(NC1CCCCC1)c1cccnc1`, the growth inhibition in assay [1] was -11.4%; in assay [2] it was -2.2%; in assay [3] it was -17.1%; in assay [4], -10.9%; in assay [5], -14.5%; in assay [6], -13.5%.
As for `Cc1ccc(-c2n[nH]c(=O)n2N)cc1`, the growth inhibition is 3.5% in assay [1]; -23% in assay [2]; 0.85% in assay [3]; 5.45% in assay [4]; 0.45% in assay [5]; 7.25% in assay [6].
With `Cn1c(=O)c2c(nc(Br)n2CC(=O)CF)n(C)c1=O`, the growth inhibition was 13.2% in assay [1]; 10.8% in assay [2]; -3.75% in assay [3]; -24.4% in assay [4]; 8% in assay [5]; 20.4% in assay [6].
Turning to `O=C1NC(=O)C(=O)N1`, the growth inhibition was 25.8% in assay [1]; 13.4% in assay [2]; 8.65% in assay [3]; 16.4% in assay [4]; 27.8% in assay [5]; -1.8% in assay [6].
`Nc1cc(C(=O)c2ccccc2C(=O)O)ccc1Cl`: the growth inhibition was -34.3% in assay [1]; -46.7% in assay [2]; -8.3% in assay [3]; 6.65% in assay [4]; -28.8% in assay [5]; -15.9% in assay [6].
Consider `C=C1C(=C)C2C=CC1C1C3C(c4ccccn4)=NN=C(c4ccccn4)C3C21` (centres undefined), for which the growth inhibition in assay [1] was 54.4%; in assay [2] it was 66.2%; in assay [3], 68.8%; in assay [4] it was 74.5% (active); in assay [5], 66.6%; in assay [6] it was 62.5%.
Take `CCOC(=O)CC(=O)C(=O)NNC1=NCCCN1`: the growth inhibition in assay [1] is 7.25%; in assay [2], -5.35%; in assay [3], -20.1%; in assay [4], 14.2%; in assay [5], 2.3%; in assay [6], 0.45%.
As for `NNC(=O)N/N=C1\C(=O)N(c2ccc(Cl)c(Cl)c2)C(=O)C(=O)C1c1nc2ccccc2s1` (centres undefined), the growth inhibition in assay [1] was 41.4%; in assay [2] it was 5.95%; in assay [3], 26.9%; in assay [4], 13.3%; in assay [5], 0%; in assay [6], 26.4%.
On to `O=C(COc1ccccc1)OCCCl`, for which the growth inhibition in assay [1] was -7.8%; in assay [2], -15.3%; in assay [3] it was -15.4%; in assay [4], -67.5%; in assay [5], -25.8%; in assay [6] it was -75.9%.
On to `CC(=O)OC1CC2CCCCC21` (centres undefined), for which the growth inhibition in assay [1] is 10.6%; in assay [2], 7%; in assay [3] it was -0.6%; in assay [4] it was 37%; in assay [5], 13.8%; in assay [6], 2.3%.
For the compound `O=C1C2Nc3ccccc3N=C2OC1c1cccc([N+](=O)[O-])c1` (centres undefined), the growth inhibition was 16.3% in assay [1]; 15.6% in assay [2]; 22.9% in assay [3]; 16.9% in assay [4]; 20.6% in assay [5]; 24.2% in assay [6].
Consider `c1cnc(NC(Nc2ncccn2)c2ccco2)nc1`, for which the growth inhibition is -6.5% in assay [1]; -8.9% in assay [2]; -5.55% in assay [3]; -21.9% in assay [4]; -12.2% in assay [5]; -10.4% in assay [6].
Take `CC(Sc1ccc([N+](=O)[O-])cn1)C(=O)O` (centres undefined): the growth inhibition was 2.55% in assay [1]; 12.9% in assay [2]; 13.5% in assay [3]; -37% in assay [4]; -25.9% in assay [5]; 30.9% in assay [6].
On to `CC(C)CC(CC(C)C)NCC(C)OC(=O)c1ccc(N(C)C)cc1` (centres undefined), for which the growth inhibition in assay [1] was 57.5%; in assay [2], -4.2%; in assay [3], 20.2%; in assay [4], -7.55%; in assay [5] it was 2.6%; in assay [6], 1.3%.
Regarding `NNC(=O)c1ccco1`, the growth inhibition was 27.2% in assay [1]; -3.85% in assay [2]; -14.3% in assay [3]; 20.8% in assay [4]; -2.1% in assay [5]; 15.8% in assay [6].
